Sampled rows, rich in hits. Any-hit rate of the full collection: about 2.4%.
TDP1 block = blocks human tyrosyl-DNA phosphodiesterase 1; Q9NUW8; recombinant TDP1, AlphaScreen DNA substrate cleavage; Potency, µM (top dose mostly 130 µM), for inactives: at the highest dose activity change, negative = inhibition, actives largely listed as inhibitors; 350,000 tested, 0.28% active; also: potency is read from the fitted curve at half-maximal effect; % is scaled to controls: 0 for no effect and ±100 for the full control effect; nearly all actives have a fitted effect of over 40% in size
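Tdp1 1 nM final; 15 min RT w/ cpd; substrate 15 nM, 5 min; beads 10 ug/ml, 10 min; AlphaScreen read. Neg ctrl: no enzyme.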
POLI inh = blocks human DNA polymerase iota activity; AID 588590; Potency, µM (titrated, usually from 115 µM), without a hit: at the top dose activity, negative = inhibition, hits mostly inhibitors; Pol iota fluorescent replication assay, 10 min; 390,000 tested, 1% active; also: potency is read from the fitted curve at half-maximal effect
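Pol iota at 10 nM preincubated 15 min with compounds at room temperature; reaction started with fluorescent substrate, 50 nM final. Fluorescence read kinetically at 0 and 10 min; buffer-only wells as negative control.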
Pol eta inh-1 = inhibitors of human DNA polymerase eta; Potency, µM (doses to about 114 µM), for inactives: at the top dose activity change, negative = inhibition, usual class: inhibitors; recombinant Pol eta, fluorescent DNA replication assay; 390,000 tested, 1.2% active; Q9Y253; AID 588591; also: potency is read from the fitted curve at half-maximal effect; % is scaled to controls: 0 for no effect and ±100 for the full control effect
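Pol eta (10 nM) was preincubated with compounds for 15 min at room temperature, after which fluorescent replication substrate (50 nM final) was added to start the reaction. Fluorescence was read kinetically at 0 and 10 min.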
FEN1 inh = inhibitors of human flap endonuclease 1; Potency, µM (highest dose often 114 µM), without a hit: at the top dose activity change, negative = inhibition, most hits filed as inhibitors; Recombinant FEN1 flap cleavage, fluorescence, 15 min; 390,000 tested, 0.35% active; AID 588795; P39748; also: potency is read from the fitted curve at half-maximal effect; % is scaled to controls: 0 for no effect and ±100 for the full control effect; nearly all actives have a fitted effect of over 65% in size
Target sequence (P39748 whole entry, looked up): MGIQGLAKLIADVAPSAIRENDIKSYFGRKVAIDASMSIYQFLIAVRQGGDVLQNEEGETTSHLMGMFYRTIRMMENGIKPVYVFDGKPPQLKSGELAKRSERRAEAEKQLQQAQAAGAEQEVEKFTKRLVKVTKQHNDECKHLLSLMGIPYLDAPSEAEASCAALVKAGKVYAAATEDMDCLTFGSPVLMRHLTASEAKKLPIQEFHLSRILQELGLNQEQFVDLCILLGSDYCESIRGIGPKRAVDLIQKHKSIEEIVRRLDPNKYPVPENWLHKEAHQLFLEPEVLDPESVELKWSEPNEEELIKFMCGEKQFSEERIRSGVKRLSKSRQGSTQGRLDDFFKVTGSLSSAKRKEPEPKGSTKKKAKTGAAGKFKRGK
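In this screen, 50 nM flap DNA substrate was added to 10 nM FEN1 pretreated with compound for 15 min at room temperature; cleavage was followed with reads at 0 and 15 min, and Hill fitting gave concentration–response parameters.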
Pol kappa inh-1 = inhibitors of human DNA polymerase kappa; 400,000 tested, 0.53% active; AID 588579; Potency, µM (highest dose often 107 µM), for inactives: at the top dose activity, negative = inhibition, most hits filed as inhibitors; purified Pol kappa, fluorescent DNA synthesis assay, 10 min; Q9UBT6; also: potency is read from the fitted curve at half-maximal effect; % is scaled to controls: 0 for no effect and ±100 for the full control effect
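Kinetic fluorescence screen: compound preincubated 15 min RT with 10 nM enzyme; 50 nM substrate (final) initiates; reads at 0/10 min.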
Pol beta inh = DNA polymerase beta (human) inhibition | Potency, µM (series often up to 114 µM), without a hit: at the top dose activity change, negative = inhibition, most hits filed as inhibitors | Pol beta primer extension/strand displacement, fluorescence kinetic | 340,000 tested, 1.3% active; also: potency is read from the fitted curve at half-maximal effect; % is scaled to controls: 0 for no effect and ±100 for the full control effect
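Pol beta (10 nM) and compounds were preincubated 15 min at room temperature, then 50 nM substrate (final) started primer extension/strand displacement. Reads were taken at 0 and 10 min; concentration-response data were fitted to a four-parameter Hill equation.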
BAZ2B inh = inhibits human BAZ2B bromodomain, hit validation; Potency, µM, actives largely listed as inhibitors; AlphaScreen BAZ2B / biotin-H3K14Ac peptide displacement; shares compounds with Pol kappa inh-1; 25 tested, 100% active; calls by dose curve
AlphaScreen ctr = counter-screen for BAZ2B inhibitors: AlphaScreen signal interference. 25 tested, under 10 active. shares compounds with Pol kappa inh-1. Potency, µM (top dose mostly 57.1 µM), for the others: at the top dose activity change, negative = inhibition, actives largely listed as inhibitors. AlphaScreen biotin-His6 peptide bead counterscreen, signal decrease;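 active = clear concentration-dependent signal drop in the bead assay lacking the target, so a primary-screen artifact; inconclusive = weak, partial or single-dose response; inactive = no response, so a real primary hit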
PGK validate = validation of Trypanosoma brucei phosphoglycerate kinase inhibitors; AID 686980; 500 tested, 79% active; shares compounds with Pol kappa inh-1; TbPGK coupled GAPDH assay, Kinase-Glo luminescence; Potency, µM (series often up to 57.5 µM), for the others: at the top dose activity change, negative = inhibition, hits mostly inhibitors; also: potency is read from the fitted curve at half-maximal effect; % is scaled to controls: 0 for no effect and ±100 for the full control effect; nearly all actives have a fitted effect of over 65% in size
Target sequence (P07378 whole entry, looked up): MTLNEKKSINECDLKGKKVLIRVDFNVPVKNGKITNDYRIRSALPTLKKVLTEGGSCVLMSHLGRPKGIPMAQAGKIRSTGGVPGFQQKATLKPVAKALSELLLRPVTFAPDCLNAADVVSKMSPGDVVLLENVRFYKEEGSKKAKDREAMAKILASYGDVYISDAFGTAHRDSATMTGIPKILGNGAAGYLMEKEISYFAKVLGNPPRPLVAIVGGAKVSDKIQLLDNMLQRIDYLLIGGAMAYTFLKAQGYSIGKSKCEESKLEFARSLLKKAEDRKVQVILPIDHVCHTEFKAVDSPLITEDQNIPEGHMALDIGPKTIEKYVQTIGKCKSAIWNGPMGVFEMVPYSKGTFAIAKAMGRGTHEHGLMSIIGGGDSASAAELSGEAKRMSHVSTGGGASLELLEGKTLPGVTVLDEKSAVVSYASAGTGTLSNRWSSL
POLI cherry-pick = Human Pol iota inhibitor confirmatory assay; Potency, µM, hits mostly inhibitors; shares compounds with Pol kappa inh-1; Pol iota primer extension, TAMRA/BHQ fluorescence; 1,500 tested, 77% active; AID 720496; also: potency is read from the fitted curve at half-maximal effect
GALK confirm = confirmation of human galactokinase (GALK) inhibitors; shares compounds with Pol eta inh-1; purified GALK, Kinase-Glo ATP depletion luminescence; Potency, µM (series often up to 115 µM), without a hit: top-dose activity, negative = inhibition, hits mostly inhibitors; 150 tested, 70% active
Redox cycling = generates H2O2 by redox cycling, flagging GALK artifacts. Phenol red-HRP H2O2 redox cycling, absorbance 600 nm. Potency, µM (doses to about 115 µM), for the others: at the highest dose activity change, negative = H2O2 signal, hits mostly inhibitors. shares compounds with Pol eta inh-1. AID 2035. 150 tested, 40% active
HEK293 viability = reduces HEK-293 cell viability in GALK counter-screen; Potency, µM (titrated, usually from 46.1 µM), for the others: at the top dose activity change, negative = cytotoxicity, hits mostly inhibitors; HEK-293 viability, ATP luminescence (CellTiter-Glo), 24/48 h; shares compounds with Pol eta inh-1; 170 tested, 10% active; also: potency is read from the fitted curve at half-maximal effect; % is scaled to controls: 0 for no effect and ±100 for the full control effect
Pol kappa inh-2 = confirmation of human DNA polymerase kappa inhibitors. purified Pol-kappa, fluorescent strand-displacement substrate. shares compounds with Pol eta inh-1. Potency, µM, hits mostly inhibitors. 920 tested, 76% active; also: potency is read from the fitted curve at half-maximal effect
Pol eta inh-2 = Pol eta (human) inhibition, cherry-pick confirmation; shares compounds with Pol eta inh-1; Pol eta primer extension, TAMRA/BHQ fluorescence, 10 min; Potency, µM, usual class: inhibitors; 2,600 tested, 64% active; also: potency is read from the fitted curve at half-maximal effect
An asterisk follows results filed as active; ? = inconclusive; . = not tested or not shown; [ ] = another dose, or the depositor's remark. Unless noted, calls follow the shape of the dose curve; as a rule, active = well fitted curve in the direction sought with a large enough effect; inconclusive = small, poorly fitted or top-dose-only effect, or another doubt; inactive = no such curve, though single readings can be large; an effect the other way counts as inactive or inconclusive.

SMILES | TDP1 block | POLI inh | Pol eta inh-1 | FEN1 inh | Pol kappa inh-1 | Pol beta inh | POLI cherry-pick | Pol kappa inh-2 | Pol eta inh-2 | others
Cn1ncnc2c(=O)n(C)c(=O)nc1-2 | 6% | -72% | 0.71µM* | 13% | 5% | ? | 5.3* | . | 5.4* | PGK validate=1.5µM*;GALK confirm=1.1µM*;Redox cycling=0.6µM*;HEK293 viability=3.1µM*
O=[N+]([O-])c1cccc(C2N3CCCN23)c1 (stereo not drawn) | -8% | 17% | -17% | 5% | -1% | 91% | . | . | .
O=c1c(O)c(-c2ccc(O)c(O)c2)oc2cc(O)cc(O)c12 | 15%[56.1 µM] | 0.56µM* | 0.71µM* | 40µM* | 0.95µM* | 0.2µM* | 15* | 3* | 12* | PGK validate=?;GALK confirm=42µM*;Redox cycling=-2%;HEK293 viability=?
CSSC | 12% | . | . | . | . | . | . | . | .
Oc1c(Cl)cc(Cl)cc1Cl | 6% | . | . | . | . | . | . | . | .
O=C1NC(=O)N(Cc2ccc(F)cc2)C(=O)/C1=C\C=C\c1ccco1 | . | 14µM* | 20µM* | ? | ? | ? | ? | . | 30*
CC=C(C)C(=O)O[C@H]1C(C)=C2[C@@H]3OC(=O)[C@@](C)(O)[C@@]3(O)[C@@H](OC(=O)CCC)C[C@](C)(OC(C)=O)[C@@H]2[C@@H]1OC(=O)CCCCCCC | 13% | . | . | . | ? | . | . | . | .
NN=C1C(Cl)=C(Cl)C(Cl)=C1Cl | . | . | ? | . | . | . | 67* | ? | ?
CC(=O)Nc1ccc(N=Cc2c(O)n(Cc3ccco3)c(=O)[nH]c2=O)cc1 | 18µM* | 45µM* | ? | -33% | ? | 25µM* | 60* | ? | 76*
O=C1NC(=O)N(Cc2ccco2)C(=O)/C1=C/c1cccn1CCOc1ccccc1Cl | 0% | 11µM* | 14µM* | -9% | ? | 25µM* | 67* | 60* | 30*
CC(C)C[C@H](NC(=O)[C@H](Cc1ccccc1)NC(=O)CNC(=O)[C@@H](COC(C)(C)C)NC(=O)[C@@H](N)Cc1ccc(O)cc1)C(=O)N[C@H](C(=O)O)[C@@H](C)OC(C)(C)C | 11% | . | . | . | 14%[60.1 µM] | . | . | . | .
CN1C(=O)/C(=C\c2ccc(Br)s2)C(=O)NC1=S | 2% | ? | ? | ? | -29% | ? | . | . | .
Cc1ccc(-c2nc3c(=O)n(C)c(=O)nc-3n(C)n2)cc1 | 3% | -123% | . | -17% | -22% | . | 1.7* | . | 0.85*
CCCCn1c(NC(=O)c2ccc(Br)o2)c(C(=O)OCC)c2nc3ccccc3nc21 | 0% | ? | 22µM* | -16% | -10% | ? | 42* | . | 19*
COc1ccc(S(=O)(=O)Nc2ccccc2OC)cc1N=Nc1c(O)[nH]c(=S)[nH]c1=O | ? | ? | 22µM* | -20% | ? | . | 42* | 42* | ?
COc1ccccc1NC(=O)COC(=O)c1cn(C)c2ccccc12 | 0% | 4% | -9% | 2% | -2% | . | . | . | .
O=C1C=C(N2CC2)c2ccccc2C1=O | . | . | 8.9µM* | . | . | . | 47* | . | 30*
C=C(C)C(=O)Nc1cccc(C2=NOC3(C2)C[C@@H](C(N)=O)N(C(=O)/C(C)=C/C)C3)c1 (stereo partly drawn) | . | 35µM* | 2.5µM* | -20% | 20µM* | 1.4µM* | 30* | 8.4* | 6.7* | BAZ2B inh=4*;AlphaScreen ctr=-10%;PGK validate=?
Cc1cc(/C=C2\C(=O)NC(=O)N(c3ccccc3F)C2=O)c(C)n1-c1cc(C(=O)O)cc(C(=O)O)c1 | . | ? | 3.2µM* | ? | ? | 10µM* | 19* | . | 7.6* | PGK validate=?
CCc1ccc(N2C(=O)CC(=O)NC2=O)cc1 | . | 3% | -19% | -7% | -9% | 11% | . | . | .
CC(Cc1ccc(O)cc1)NCC(O)c1ccc(O)c(O)c1 (stereo not drawn) | . | . | 4µM* | . | . | . | 15* | 3.4* | 12*
Cc1c(F)c(F)c(COC(=O)C2C(/C=C(\Cl)C(F)(F)F)C2(C)C)c(F)c1F (stereo not drawn) | 27% | . | . | . | 11%[60.1 µM] | . | . | . | .
CC(C)c1ccc(N2C(=O)NC(=O)/C(=C/C=C/c3ccco3)C2=O)cc1 | 0% | 13µM* | 11µM* | ? | 40µM* | 32µM* | 75* | . | 30*
C/C=C/C=O | 6% | . | . | . | . | . | . | . | .
O=c1c2ccccc2nc(CSc2ncnc3nc[nH]c23)n1-c1ccccc1 | 5% | 18% | 6% | -1% | -21% | -26% | . | . | .
CCc1ccc(N2C(=O)NC(=O)/C(=C\C=C\c3ccco3)C2=O)cc1 | -1% | 7.1µM* | 20µM* | 22µM* | 35µM* | ? | 38* | 15* | 30*
COC(C)(C)C | 12% | . | . | . | . | . | . | . | .
O=C(O)CBr | 12% | . | . | . | . | . | . | . | .
COc1ccc(OC)c(NC(=O)COC(=O)c2cc3c(s2)CCC3)c1 | 2.8µM* | 3.5µM* | 10µM* | ? | 13µM* | 7.9µM* | 9.5* | . | 15* | BAZ2B inh=22*;AlphaScreen ctr=?;PGK validate=4.6µM*

Source: PubChem BioAssay
